The text below walks through data of PubChem BioAssay (NCI).

About 83,000 compounds went through this panel and 20% of them were active in at least one assay; those are over-represented in the sample as a whole.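 Cells were grown in 96-well plates and exposed to the test compound at a single concentration for 48 hours; results are reported as percent growth, with values below 10 considered active.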 Values without a mark were called inactive. Calls of active or inactive are those of the source.

Test systems include HCT-15 colon; HT29 colon; SNB-75 CNS; SNB-19 CNS; U251 CNS; PC-3 prostate; SK-MEL-5 melanoma; UACC-62 melanoma; LOX IMVI melanoma; SK-MEL-28 melanoma.
What all share (assay): NCI-60 one-dose screen, 48 h (100 = growth as untreated, 0 = no growth, -100 = all killed)
Holding throughout (conditions): 10 µM unless noted

On to `CCC#CC[C@H]1C/C=C2/C(=O)C=C[C@@H]2C/C=C\CCCC(=O)O1`, for which the growth is -6.01% (active) in the experiment on HCT-15 colon; -15.8% (active) in the experiment on HT29 colon; 38.7% in the experiment on SNB-75 CNS; 37.3% with SNB-19 CNS; -11.2% (active) with U251 CNS; -19.7% (active) with PC-3 prostate. Further, the growth was -85.6% (active) with SK-MEL-5 melanoma, -17.6% (active) with UACC-62 melanoma, -55.8% (active) with LOX IMVI melanoma and 1.63% (active) in the experiment on SK-MEL-28 melanoma.
Take `Cc1oc2nc[nH]c(=O)c2c1C(=O)/C=C/c1ccc(Cl)cc1`: the growth was 19.9% in the experiment on HCT-15 colon; 12.9% in the experiment with HT29 colon; -11.4% (active) in the experiment on SNB-75 CNS; 42% in the experiment on SNB-19 CNS; 24.3% with U251 CNS; 34.2% in the experiment with PC-3 prostate. In addition, the growth with SK-MEL-5 melanoma was 37.5%; in the experiment with UACC-62 melanoma, 18.2%; in the experiment on LOX IMVI melanoma it was 8.44% (active); in the experiment with SK-MEL-28 melanoma it was 39.4%.
As for `NC(=O)c1ccc2c(c1)OCO2`, the growth in the experiment with HCT-15 colon is 102%; in the experiment with HT29 colon it was 103%; in the experiment on SNB-75 CNS, 84.2%; with SNB-19 CNS, 109%; in the experiment with U251 CNS it was 107%; with PC-3 prostate, 98.9%. In addition, the growth in the experiment on SK-MEL-5 melanoma was 99.2%; in the experiment on UACC-62 melanoma it was 103%; in the experiment with LOX IMVI melanoma, 95.4%; in the experiment on SK-MEL-28 melanoma, 108%.
Take `COc1ccc(-n2c(C)cc(-c3ccccc3)c2C)cc1`: the growth with HCT-15 colon is 37.9%; with HT29 colon, 12.4%; in the experiment on SNB-75 CNS, 41.2%; in the experiment with SNB-19 CNS, 69.6%; with U251 CNS, 43.5%; with PC-3 prostate it was 31.7%. Moreover, the growth is -3.53% (active) in the experiment with SK-MEL-5 melanoma, 52.2% in the experiment with UACC-62 melanoma, 42.1% in the experiment on LOX IMVI melanoma and 58.1% in the experiment on SK-MEL-28 melanoma.
Consider `COc1cc2c(cc1OC)C1(C)N(CC2)C(=O)OC1(C)C` (stereo not given), for which the growth was 101% in the experiment with HCT-15 colon; 115% in the experiment on HT29 colon; 76.5% with SNB-75 CNS; 105% in the experiment on SNB-19 CNS; 101% in the experiment on U251 CNS; 97.3% in the experiment with PC-3 prostate. The growth in the experiment on SK-MEL-5 melanoma is 99.6%; with UACC-62 melanoma, 106%; in the experiment with LOX IMVI melanoma it was 96.3%; in the experiment on SK-MEL-28 melanoma, 112%.
With `COc1cc(-n2nc(C(=O)Nc3ccc(C(=O)O)cc3)nc2-c2ccccc2)cc(OC)c1OC`, the growth in the experiment on HCT-15 colon was 89.3%; in the experiment with HT29 colon, 103%; in the experiment on SNB-75 CNS, 94.1%; with SNB-19 CNS, 91.9%; in the experiment on U251 CNS, 102%; with PC-3 prostate it was 71.3%. In addition, the growth is 107% in the experiment on SK-MEL-5 melanoma, 95.1% with UACC-62 melanoma, 101% in the experiment on LOX IMVI melanoma and 115% in the experiment on SK-MEL-28 melanoma.
Take `O=C(/C=C/c1ccccc1)n1c(-c2ccc(Cl)cc2)nc2ccccc21`: the growth is -24.8% (active) with HCT-15 colon; -40.6% (active) with HT29 colon; 18.1% in the experiment on SNB-75 CNS; 41.1% in the experiment on SNB-19 CNS; -0.388% (active) in the experiment on U251 CNS; 6.09% (active) in the experiment with PC-3 prostate. Besides, the growth with SK-MEL-5 melanoma is -70.6% (active); in the experiment on UACC-62 melanoma, -84.7% (active); with LOX IMVI melanoma it was -82.9% (active); in the experiment with SK-MEL-28 melanoma, -65.4% (active).
As for `CCC(c1ccc(OC)cc1)C(CC)c1ccc(OCC[N+](C)(C)C)cc1` (stereo not given), the growth was 91.5% with HCT-15 colon; 28.4% in the experiment with HT29 colon; 40% in the experiment on SNB-75 CNS; 19.3% with SNB-19 CNS; 18.9% in the experiment on U251 CNS; 45.3% in the experiment on PC-3 prostate. Further, the growth in the experiment on SK-MEL-5 melanoma was 15.4%; with UACC-62 melanoma, 30.3%; in the experiment with LOX IMVI melanoma, 42.9%; in the experiment on SK-MEL-28 melanoma, 45.1%.
As for `Nc1c(C(=O)Nc2cccc(C(F)(F)F)c2)sc2nc3c(cc12)CCCCCC3`, the growth is 19.3% in the experiment on HCT-15 colon; 0.128% (active) with HT29 colon; -34% (active) in the experiment on SNB-75 CNS; 25.9% in the experiment with SNB-19 CNS; -18.4% (active) in the experiment with U251 CNS; 52.4% with PC-3 prostate. Moreover, the growth in the experiment with SK-MEL-5 melanoma was 25.8%; in the experiment on UACC-62 melanoma, 23.9%; with LOX IMVI melanoma, 21.5%; in the experiment on SK-MEL-28 melanoma, 10.4%.
Take `O=C1CCC/C=C\C[C@H]2C=CC(=O)/C2=C/C[C@H](C/C=C\CC(F)(F)F)O1`: the growth in the experiment with HCT-15 colon was -5.57% (active); in the experiment with HT29 colon, -28.9% (active); in the experiment with SNB-75 CNS, 68.7%; in the experiment on SNB-19 CNS, 11.3%; in the experiment on U251 CNS, -65.5% (active); in the experiment with PC-3 prostate it was -42.5% (active). Further, the growth in the experiment with SK-MEL-5 melanoma was -90.7% (active); with UACC-62 melanoma, -12.1% (active); in the experiment with LOX IMVI melanoma, -88.2% (active); in the experiment with SK-MEL-28 melanoma, -28.6% (active).
On to `COC(=O)CCCCCN=Cc1c(O)c(O)c(C(C)C)c2cc(C)c(-c3c(C)cc4c(C(C)C)c(O)c(O)c(C=NCCCCCC(=O)OC)c4c3O)c(O)c12`, for which the growth in the experiment on HCT-15 colon is 17.2%; in the experiment with HT29 colon, 4.21% (active); with SNB-75 CNS, 46.9%; in the experiment with SNB-19 CNS it was 20.6%; in the experiment with U251 CNS, 3.85% (active); in the experiment on PC-3 prostate, 14%. Besides, the growth in the experiment with SK-MEL-5 melanoma is 32.3%; in the experiment with UACC-62 melanoma it was 25%; with LOX IMVI melanoma, 13.7%; in the experiment on SK-MEL-28 melanoma, 33%.
For `CC(Br)C(Br)c1cc2c(cc1Br)OCO2` (stereo not given), the growth with HCT-15 colon is 101%; with HT29 colon it was 96%; in the experiment on SNB-75 CNS it was 78.2%; with SNB-19 CNS, 111%; in the experiment on U251 CNS, 93.1%; in the experiment with PC-3 prostate, 79.2%. Besides, the growth is 104% with SK-MEL-5 melanoma, 108% in the experiment on UACC-62 melanoma, 96.2% in the experiment on LOX IMVI melanoma and 105% in the experiment on SK-MEL-28 melanoma.
For the compound `CCOC(=O)c1ccccc1NC(c1ccccc1)c1ccc2cccnc2c1O` (stereo not given), the growth in the experiment on HCT-15 colon is 23%; in the experiment on HT29 colon, 39.4%; in the experiment on SNB-75 CNS, 52.7%; with SNB-19 CNS, 30.9%; in the experiment on U251 CNS, 17.7%; in the experiment with PC-3 prostate it was 25.4%. For the same compound, the growth in the experiment on SK-MEL-5 melanoma is 4.23% (active); in the experiment with UACC-62 melanoma, 12.8%; in the experiment with LOX IMVI melanoma it was 11.9%; in the experiment with SK-MEL-28 melanoma, 38.3%.
As to `CC(=O)OC[Si](C)(C)c1ccccc1`, the growth in the experiment on HCT-15 colon was 99.7%; with HT29 colon, 105%; in the experiment on SNB-75 CNS it was 89.8%; with SNB-19 CNS, 102%; in the experiment with U251 CNS it was 93.7%; in the experiment on PC-3 prostate it was 95.8%. Besides, the growth with SK-MEL-5 melanoma was 97.3%; in the experiment on UACC-62 melanoma, 102%; with LOX IMVI melanoma, 103%; with SK-MEL-28 melanoma it was 98.2%.
